Results: the supplement of paper PMC9023506
Structures can show the parent of a compound that is named as a salt.

system: Danio rerio larvae (5 dpf); experiment: activity during first hour (no stimuli), difference vs DMSO (percentage points (treated minus DMSO)); higher = more of the behaviour than the DMSO vehicle control; conditions: 10 µM; exposure time: 3 h pre-incubation + 3 h imaging
Method: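 5-dpf wild-type zebrafish larvae were imaged in 96-well plates. They were treated with 190 Tocris FDA-approved drugs at 10 µM (1 µl/ml DMSO) for 3 h before and 3 h during imaging at 28.5 °C, 48 larvae per drug. Automated image analysis gave % time moving and optomotor responses. Values are drug group mean minus DMSO vehicle mean (n=844), in percentage points, for 10 behaviours.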

| Compound | activity during first hour |
| --- | --- |
| COc1ccc(C(CN(C)C)C2(O)CCCCC2)cc1 (configuration not stated) [Venlafaxine hydrochloride] | -22.5 |
| CC(C)C[C@H]1C(=O)N2CCC[C@H]2[C@]2(O)O[C@](NC(=O)[C@@H]3C=C4c5cccc6[nH]c(Br)c(c56)C[C@H]4N(C)C3)(C(C)C)C(=O)N12 [Bromocriptine mesylate] | 15.2 |
| CC[C@@H](C(N)=O)N1CCCC1=O [Levetiracetam] | 7.99 |
| C=C1C[C@@H]2[C@H](CC[C@]3(C)C(=O)CC[C@@H]23)[C@@]2(C)C=CC(=O)C=C12 [Exemestane] | -19.6 |
| CCN(C)C(=O)Oc1cccc([C@H](C)N(C)C)c1 [Rivastigmine tartrate] | 6.97 |
| N[C@@H]1C[C@H]1c1ccccc1 [Tranylcypromine hydrochloride] | -14.1 |
| CN1C[C@H](C(=O)N[C@]2(C)O[C@@]3(O)[C@@H]4CCCN4C(=O)[C@H](Cc4ccccc4)N3C2=O)C[C@@H]2c3cccc4[nH]cc(c34)C[C@H]21 [Dihydroergotamine mesylate] | 4.7 |
| COc1cc2c(cc1OC)C1CC(=O)C(CC(C)C)CN1CC2 (configuration not stated) [Tetrabenazine] | 3.91 |
| Cc1cccc([C@H](C)c2c[nH]cn2)c1C [Dexmedetomidine hydrochloride] | -27.8 |
| O=c1[nH]c2ccccc2n1C1CCN(CCCC(c2ccc(F)cc2)c2ccc(F)cc2)CC1 [Pimozide] | -12.5 |
| C=CCN1C[C@H](C(=O)N(CCCN(C)C)C(=O)NCC)C[C@@H]2c3cccc4[nH]cc(c34)C[C@H]21 [Cabergoline] | -9.57 |
| CC(O)(CS(=O)(=O)c1ccc(F)cc1)C(=O)Nc1ccc(C#N)c(C(F)(F)F)c1 (configuration not stated) [Bicalutamide] | 4.47 |
